# Assay outcomes deposited in PubChem by National Center for Advancing Translational Sciences (NCATS).
# ELG1 repair inh: qHTS screen for small molecules that inhibit ELG1-dependent DNA repair in human embryonic kidney (HEK293T) cells expressing luciferase-tagged ELG1 | HEK293T ELG1-luciferase reporter, luminescence, 16 h; DNA damage induced by 5-fluorouridine | Potency, µM (top dose mostly 46.1 µM), hits mostly inhibitors | 330,000 compounds, 2.3% hits | AID 504467, 2011; further: nearly all actives have a fitted effect of over 55% in size
#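 Step one: seed 2,000 cells per well. Step two: pin-transfer compound or DMSO alongside 5-fluorouridine. Step three: incubate 16 hr, 37 °C, 5% CO2. Step four: add ONE-Glo, wait 30 min, read luminescence.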
# B2AR arrestin: qHTS assay of beta-arrestin-biased ligands of beta2-adrenergic receptor | Beta-2 adrenergic receptor (Homo sapiens), P07550 | beta-arrestin recruitment to beta2AR, cell-based reporter | Potency, µM (highest dose often 46.1 µM), hits mostly activators | 330,000 compounds, 0.02% hits | AID 492947, 2010; further: nearly all actives have a fitted effect of over 65% in size
# Gal4-VP16 FLuc: VP16 counterscreen qHTS for inhibitors of ROR gamma transcriptional activity. Drosophila S2 Gal4-VP16 UAS-luciferase, luminescence, 20 h. Potency, µM (titrated, usually from 53.6 µM), usual class: inhibitors. 310,000 compounds, 3.5% hits. AID 2546, 2010;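 further: Gal4-VP16 expression switched on by copper sulfate through the metallothionein promoter; nearly all actives have a fitted effect of over 50% in size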
# TSHR antag: Antagonists of the Thyroid Stimulating Hormone Receptor: HTS campaign; activity change, negative = inhibition, % at 11.5 µM; TSHR-expressing cells, TSH-stimulated cAMP HTRF, 2 h; hits give low values; 330,000 compounds, 0.2% hits; Thyrotropin receptor (Homo sapiens), P16473; AID 504810, 2011;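 active means activity change below a set negative limit, meaning inhibition stronger than a set level, cut at about -70% in these data; inconclusive means activity change between two set negative limits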
# Target sequence (P16473 whole entry, looked up): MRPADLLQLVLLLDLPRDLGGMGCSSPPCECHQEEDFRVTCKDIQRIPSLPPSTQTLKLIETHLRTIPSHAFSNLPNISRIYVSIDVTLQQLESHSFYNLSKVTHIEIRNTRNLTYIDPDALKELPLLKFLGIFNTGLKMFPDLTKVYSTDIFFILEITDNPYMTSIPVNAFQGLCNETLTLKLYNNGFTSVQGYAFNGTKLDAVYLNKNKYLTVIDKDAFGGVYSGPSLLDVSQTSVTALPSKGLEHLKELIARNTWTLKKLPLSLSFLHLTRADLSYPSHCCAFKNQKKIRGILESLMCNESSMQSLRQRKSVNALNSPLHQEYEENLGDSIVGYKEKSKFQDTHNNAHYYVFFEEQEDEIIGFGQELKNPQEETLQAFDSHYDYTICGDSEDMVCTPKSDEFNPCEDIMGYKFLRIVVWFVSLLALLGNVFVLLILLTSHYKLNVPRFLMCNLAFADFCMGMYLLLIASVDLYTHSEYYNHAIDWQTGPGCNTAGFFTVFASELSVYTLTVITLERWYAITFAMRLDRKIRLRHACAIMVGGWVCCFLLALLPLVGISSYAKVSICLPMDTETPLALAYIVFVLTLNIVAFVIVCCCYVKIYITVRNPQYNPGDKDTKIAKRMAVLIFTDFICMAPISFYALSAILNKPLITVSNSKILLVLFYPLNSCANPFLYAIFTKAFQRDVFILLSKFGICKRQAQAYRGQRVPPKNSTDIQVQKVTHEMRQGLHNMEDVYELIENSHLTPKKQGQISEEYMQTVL
#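 Freshly harvested TSHR cells receive pin-tooled compound, then EC80 TSH at 4nM final. After 2 hours at 37 deg C, antibody in lysis buffer and cAMP-d2 are added; 30 minutes at ambient temperature precede the HTRF read.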
# RORgamma inh: qHTS for inhibitors of ROR gamma transcriptional activity; Nuclear receptor ROR-gamma (Mus musculus), P51450; Drosophila S2 Gal4-RORgamma UAS-luciferase reporter, 20 h; Potency, µM (highest dose often 53.6 µM), actives largely listed as inhibitors; 310,000 compounds, 5.4% hits; further: nearly all actives have a fitted effect of over 60% in size
#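 Read-out: Photinus luciferase luminescence; inhibitors lower reporter signal. Insect Schneider cells with Gal4-ROR gamma fusion under metallothionein promoter, UAS reporter; 700 uM final copper sulfate induction, 20 hr, ambient temperature.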
# Hits are given with their value; n = inactive; u = inconclusive; x = not tested or not shown; ! = not active in a repeat; [ ] = remark or other dose. Sampled rows, rich in hits. Any-hit rate of the full collection: about 7.5%. Unless noted, the call rests on the fitted dose curve; in most records, active means well fitted curve in the direction sought with a large enough effect; inconclusive means small, poorly fitted or top-dose-only effect, or another doubt; inactive means no such curve, though single readings can be large; an effect the other way counts as inactive or inconclusive.
SMILES,ELG1 repair inh,B2AR arrestin,Gal4-VP16 FLuc,TSHR antag,RORgamma inh
COC1CC(OC2CCC3(C)C(CCC4C3CCC3(C)C(C5=CC(=O)OC5)C(OC(C)=O)CC43O)C2)OC(C)C1OC1OC(COC2OC(CO)C(O)C(O)C2O)C(O)C(O)C1O (configuration not stated),2.91µM,n,n,u,n
c1ccc(N2CCCC3(CCNCC3)C2)nc1,x,x,n,x,n
CCn1c(O)c(N=Nc2cccc(S(=O)(=O)N3CCOCC3)c2)c(=O)n(CC)c1=S,18.3µM,n,n,n,n
Cc1c(OCC(F)(F)F)ccnc1CS(=O)c1nc2ccccc2[nH]1 (configuration not stated),u,n,u,n,11.2µM!
CCCCCCCCCCCCCl,x,x,n,x,n
CC(C)=CCCC1(C)C=Cc2c(O)c3c(c(CC=C(C)C)c2O1)OC12C(=CC4CC1C(C)(C)OC2(C/C=C(/C)C(=O)O)C4O)C3=O (configuration not stated),x,x,2.2µM,x,2.8µM
Cc1ccc(N2C(=O)NC(=O)/C(=C\c3cc(C)n(-c4sc5c(c4C#N)CCCC5)c3C)C2=O)cc1,n,n,n,n,n
N#CC(Cl)(Cl)Cl,x,x,n,x,n
CCC(=O)CCCCC[C@@H]1NC(=O)[C@H]2CCCCN2C(=O)[C@H]([C@@H](C)CC)NC(=O)[C@H](Cc2cn(OC)c3ccccc23)NC1=O,x,x,n,x,n
C#Cc1cccc2c1c(C(=O)c1ccc(Cn3c(C)nc4cnccc43)c(F)c1)cn2C(=O)N(C)C,x,x,n,x,n
c1ccc2c(c1)OC[C@@H](C1=NCCN1)O2,x,x,n,x,22µM!
CC12CC[C@H]3[C@@H](CCC4(O)C[C@H](O)CCC34/C=N/NC(=O)c3ccccc3O)C1(O)CCC2C1=CC(=O)OC1 (some centres not stated),u,n,n,n,n
COc1ccc(N2C(=O)CS(=O)C(c3ccccc3)C2=O)cc1 (configuration not stated),n,n,n[10 µM],n,1.3µM
CCOC(=O)CCN(SN(C)C(=O)Oc1cccc2c1OC(C)(C)C2)C(C)C,x,x,n,x,n
CN(C)c1ccc(C(=O)N/N=C/C23CC[C@@H](O)CC2(O)CC[C@@H]2[C@@H]3CCC3(C)C(C4=CC(=O)OC4)CCC23O)cc1 (some centres not stated),8.2µM,n,n,u,n
CC1=C2C(=O)C3C(CC=C4C[C@@H](O)CC[C@@]43C)[C@@H]2CC[C@]12O[C@@H]1C[C@H](C)CN[C@H]1C2C (some centres not stated),x,x,n,x,n
CCOP(=O)(OCC)C(NC(=O)c1ccccc1)=C(Cl)Cl,n,n,n,n,n
CC12CC[C@H]3[C@@H](CCC4(O)C[C@H](O)CCC34/C=N/NC(=O)c3ccc(O)cc3)C1(O)CCC2C1=CC(=O)OC1 (some centres not stated),n,n,10µM,n,8.9µM
CCOC(=O)c1c(-n2c(C)cc(C=C3C(=O)NC(=S)NC3=O)c2C)sc2c1CCCC2,u,n,u,n,13µM
O=C(Nc1cccc(F)c1)N1CC2(CCNCC2)C1,x,x,n,x,n
COc1c(C)cc(C(=O)C2CCCN(Cc3cccc(O)c3)C2)cc1C (configuration not stated),u,n,n,n,n
COc1ccc(C(=O)C2CCCN(Cc3ccccn3)C2)c(OC)c1 (configuration not stated),n,n,n,n,10µM
CNCC(O)c1ccc(OC(=O)C(C)(C)C)c(OC(=O)C(C)(C)C)c1 (configuration not stated),n,u,x,n,x
COc1cccc(C(=O)C2CCCN(Cc3cccc(C)n3)C2)c1 (configuration not stated),n,u,14.1µM,n,u
COc1c(CC=C(C)C)c2c(c3oc(=O)c(-c4ccc(O)cc4)c(O)c13)C=CC(C)(C)O2,x,x,n,x,n
COc1ccc(N2C(=O)CC(N3CCC(n4c(=O)[nH]c5ccccc54)CC3)C2=O)cc1 (configuration not stated),n,n,n,n,n
COc1ccc(-c2cc(C(=O)N3CCC4(CC3)OCCO4)c3ccccc3n2)cc1,u,n,n,n,u
CCn1nc(C)c(CN2CCCC(C(=O)c3cccc(OC(C)C)c3)C2)c1C (configuration not stated),u,n,n,n,n
